Results taken from ChEMBL document CHEMBL1157539, “Thousands of chemical starting points for antimalarial lead identification” (Nature, 2010).

Assays:
Format in all cases: functional
[1] = system: Plasmodium falciparum; assay: GSK_TCMDC: Inhibition of Plasmodium falciparum 3D7 in whole red blood cells, using parasite LDH activity as an index of growth. Test compounds present at 2uM
[2] = system: Plasmodium falciparum; assay: GSK_TCMDC: Inhibition of Plasmodium falciparum Dd2 in whole red blood cells, using parasite LDH activity as an index of growth. Test compounds present at 2uM
[3] = system: HepG2; assay: GSK_TCMDC: Percent inhibition of human HepG2 cell line. Test compounds present at 10uM.

SMILES	Inhibition [1] [%]	Inhibition [2] [%]	Inhibition [3] [%]
COc1cc(F)c2ncc(Cl)c(CCN3CCC(NCc4cc5c(cn4)OCCO5)CC3)c2c1.Cl	89	57	2
CC(=O)c1ccc(N2CCN(C(=O)Nc3ccc(Cl)cc3)CC2)cc1	97	0	4
CC(=O)Nc1cc(C(=O)Nc2cccc(-c3cccc(-c4nc5cc(C(F)(F)F)ccc5[nH]4)c3)c2)ccc1C	97	43	56
Oc1c(C(Nc2nc3ccccc3s2)c2ccc(OC(F)F)cc2)ccc2cccnc12 (stereo not drawn)	92	85	62
C=C1N(C)c2cc([N+](=O)[O-])c(N)cc2C1(C)C	98	83	22
CCCCCCOc1ccc(C(=O)N[C@H]2CCN(CCCCCNC(=O)/C=C/c3ccc(Cl)c(Cl)c3)C2)cc1	99	25	10
O=C(O)/C=C/c1cccc(F)c1F	96	1	58
CN1c2ccc([N+](=O)[O-])cc2C(C)(C)C12C=Cc1cc(Br)cc([N+](=O)[O-])c1O2 (stereo not drawn)	100	99	0
CCn1cnc2c(N3CCCC3=O)cc(C(=O)N[C@@H](Cc3ccccc3)[C@H](O)CNC3CCCCC3)cc21	98	94	0
CC(C)C1C(O)=C(c2ccc3ccccc3c2)C(=O)N1CC1CCCCC1 (stereo not drawn)	84	43	11
C=C[C@H]1CN(CCCCCCC)CC[C@H]1C[C@@H](Cc1ccnc2ccc(OC)cc12)OC(=O)[C@](OC)(c1ccccc1)C(F)(F)F	96	96	12
FC(F)(F)c1ccc2[nH]ccc(=NN=Cc3cccc(Cl)c3)c2c1	97	2	0
CC(C)(C)Nc1cc(C(=O)N[C@@H](Cc2ccccc2)[C@H](O)CNC2CCOCC2)cc(N2CCCCS2(=O)=O)c1	99	98	0
CCCCn1c(SC(C)C)nc2c(c1=O)C1(CCCCC1)Cc1ccccc1-2	99	60	1
COc1ccc2nc(C)cc(Nc3ccc(Oc4ccc(Cl)c5ccccc45)c(Cl)c3)c2c1	100	100	83
CN(CCN1CCC(c2c[nH]c3ccccc23)CC1)C(=O)OCCCCCNC(=O)/C=C/c1ccc(Cl)c(Cl)c1	95	44	39
Cl.O=C(Nc1ccc2nccc(N3CCN4CCC[C@H]4C3)c2c1)c1ccc(Cl)c(Cl)c1	100	98	18
COc1ccc(CN2CCCC(C(=O)c3ccc(C(F)(F)F)cc3)C2)c(O)c1 (stereo not drawn)	98	88	0
c1ccc(-c2cc3cccc(-c4nc5cnccc5[nH]4)c3o2)cc1	100	95	37
CCOC(=O)c1cc(=O)c2ccc(OCC#N)cc2o1	88	86	2
O=C(O)C(F)(F)F.c1ccc(-n2ncc(CNCc3ccc(-c4cccc(-c5nc6ccccc6[nH]5)c4)cc3)n2)cc1	94	9	21

SMILES	Inhibition [1] [%]	Inhibition [2] [%]	Inhibition [3] [%]
Cc1ccc2c(=O)cc(CCc3cccc(F)c3F)n(CC(=O)N(Cc3ccc(-c4ccc(C(F)(F)F)cc4)cc3)C3CCN(C(C)C)CC3)c2n1.O=C(O)C(O)C(O)C(=O)O	100	49	58
CC(C)NCc1ccc(-c2ccc(-c3nc4cc(F)ccc4[nH]3)cc2)cc1.O=C(O)C(F)(F)F	100	100	14
CC(C)(C)Oc1ccc(NC(=O)c2ccccc2O)cc1	86	67	4
O=C(Nc1cccc(C(F)(F)F)c1)N1CCOC(CCN2CCC(c3ccccc3)CC2)(c2ccc(Cl)c(Cl)c2)C1 (stereo not drawn)	87	69	15
CCn1ccc2c(N3CCCS3(=O)=O)cc(C(=O)N[C@@H](Cc3ccccc3)[C@H](O)CNC(C)(C)CCCC(C)C)cc21	97	98	8
CC(C)CN1CCCN(Cc2cccc(NC(=O)c3ccc(Cl)c(Cl)c3)c2)CC1.O=C(O)C(F)(F)F	91	9	10
CC(C)CNc1c2c(nc3cnn(-c4c5c(nc6cn[nH]c46)CCCC5)c13)CCCC2	100	0	7
O=C(Nc1cccc(CN2CCN(C(=O)c3cccc(F)c3)CC2)c1)c1ccco1.O=C(O)C(F)(F)F	88	55	7
CCOC(=O)c1cn(CC)c2cc(N(C)CCc3ccc(OC)c(OC)c3)c(F)cc2c1=O.Cl	92	96	9
COCCn1c(SC(C)C(=O)Nc2cc(C(F)(F)F)ccc2Cl)nc2ccccc2c1=O (stereo not drawn)	97	95	8
Cc1cc(N2CCOCC2)nc(Nc2ccc(NC(=O)Nc3ccc(F)cc3)cc2)n1	100	34	35
COc1cccc(Cc2c(C)nc3nc(N)nc(N)c3c2C)c1.Cl	95	1	65
O=C1C(c2ccccc2)=C(Nc2ccc(Cl)cc2)c2ccccc21	91	59	5
CCOc1cc(C(=O)NCc2ccc(Cl)c(Cl)c2)ccc1-c1nc2cc(Cl)ccc2[nH]1	97	4	10
O=C(Nc1nc2cc(S(=O)(=O)NCCCN3CCOCC3)ccc2n1CCCn1ccnc1)c1ccc(Cl)cc1.O=C(O)C(F)(F)F	95	0	0
CC1CN(CC(O)Cn2c3ccc(Br)cc3c3cc(Br)ccc32)CC(C)O1 (stereo not drawn)	100	100	0
CC(C)C[C@H](NC(=O)OC(C)(C)C)C(=O)Nc1ccc(Cc2ccc(NC(=O)[C@H](CC(C)C)NC(=O)OC(C)(C)C)cc2)cc1	94	88	0
CCCCn1c(C(C)Oc2ccc(Cl)cc2Cl)nc2cc(S(N)(=O)=O)ccc21 (stereo not drawn)	94	45	24
O=C(/C=C/c1ccc(Cl)c(Cl)c1)NCCCCCN1CCC(C(=O)Nc2ccc(Cl)c(Cl)c2)CC1	98	0	73
COc1cccc(CCNCc2ccc(-c3cccc(CNC4CCCC4)c3)cc2)c1.O=C(O)C(F)(F)F	100	45	14
FC(F)(F)c1ccc2[nH]c(-c3cccc(-c4cccc(CNCc5cnn(-c6ccccc6)n5)c4)c3)nc2c1.O=C(O)C(F)(F)F	100	28	6

SMILES	Inhibition [1] [%]	Inhibition [2] [%]	Inhibition [3] [%]
COc1ccc(CNC2CCN(c3ccc(NC(=O)c4cccc(Cl)c4)cc3)CC2)cc1OC	96	13	26
Cc1cc(N2CCCC2)nc(Nc2ccc(NC(=O)c3ccccc3C)cc2)n1	100	40	22
N#Cc1ccc(N2CCN(Cc3ccc(-c4ccc(-c5nc6cc(C(F)(F)F)ccc6[nH]5)s4)cc3)CC2)nc1.O=C(O)C(F)(F)F	100	73	13
CCCCCN1CCCCC(NS(=O)(=O)c2ccc(C(=O)Nc3ccc(C(F)(F)F)cc3)cc2)C1.O=C(O)C(F)(F)F (stereo not drawn)	89	0	34
CCN(CCNC(=O)C1CCN(c2cc(-c3cccc(C)c3)ncn2)CC1)Cc1ccccc1	83	72	24
COc1ccc2c(=NN=Cc3ccc(OC)c4ccccc34)cc(C)[nH]c2c1	100	99	3
COc1cc(NC(=O)CCCCCCCCN2CCN(C)CC2)c2ncccc2c1	82	36	8
C/C=C/COc1ccc2ccccc2c1CNCCCCCCCCNCc1c(OC/C=C/C)ccc2ccccc12.CS(=O)(=O)O.O	87	86	100
Clc1ccc2c(N3CCCNCC3)ccnc2c1	100	99	11
C(=N\Nc1nccc2sc(-c3cccnc3)cc12)/c1cccnc1	98	54	5
CN1CCN(S(=O)(=O)c2ccc3nccc(Nc4ccc(Oc5ccccc5)cc4)c3c2)CC1.Cl	98	91	0
C[C@@H](N/C(=N\c1ccccc1Cl)Nc1ccc(C#N)cc1O)c1ccc(Br)cc1	98	70	33
CC(C)CCNC(=O)C1Cc2c([nH]c3ccc(Br)cc23)C2(CCN(CCc3ccccc3)CC2)N1 (stereo not drawn)	100	61	25
CC(C)CC(NC(=O)c1cccc(OCCN2CCOCC2)c1)C(=O)NC(/C=N/NC(=O)c1ccccc1)CCc1ccccc1 (stereo not drawn)	96	88	0
CSc1ccc(CN2CCC(NC(=O)c3ccc(-c4cccc(Cl)c4)s3)CC2)cc1.O=C(O)C(F)(F)F	86	19	75
CC(C)c1ccc(S(=O)(=O)Nc2cccc(CCN3CCC(N4CCCCC4)CC3)c2)cc1	100	35	37
COc1ccc(Oc2ccc(-c3c(O)cc(C)nc3C)cc2)cc1	93	88	0
Clc1ccc(CNc2ccnc(NCc3ccc4c(c3)OCCCO4)n2)c(Cl)c1	94	20	50
Cc1nc(-c2ccc(-c3ccc(C(=O)Nc4ccc(I)c(OCC5CCCN5C)c4)cc3)c(C)c2)no1.Cl (stereo not drawn)	97	39	100
